Measured values from PubChem BioAssay AID1159580 (chemical genetic matrix, 2015).
Hit rate of the full screen: of about 5,500 compounds, about 2,000 (36%) were called active. About 18% were inconclusive and are not listed. No stated cut-off is given here; in the data, active means normalized growth mostly below about 0.91 (no sharp cut-off); inconclusive means no clear call, values can overlap the other calls; inactive means mostly above about 0.92. Some of the results follow.

Assay: chemical genetic growth profiling, strain panel (AID 1159580);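 further: tested at 20 µM; growth read once vehicle control cultures reached saturation at 30 °C; 1 = growth at the plate median or of vehicle wells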
Settings: S. cerevisiae deletion strains, growth OD

Measured: normalized growth

O=c1oc2cc(O)ccc2s1
active: locus YCL029C, strain bik1, stronger effect = lower value 0.899 | locus YDR101C, strain arx1, stronger effect = lower value 0.899 | locus YDR318W, strain mcm21, stronger effect = lower value 0.911
inactive: locus YAL013W, strain DEP1, stronger effect = lower value 0.999 | locus YAL021C, strain ccr4, stronger effect = lower value 1.06 | locus YAL026C, strain drs2, stronger effect = lower value 1 | locus YAL030W, strain snc1, stronger effect = lower value 0.995 | locus YBL061C, strain skt5, stronger effect = lower value 1.01 | locus YBR009C, strain hhf1, stronger effect = lower value 0.972 | locus YBR021W, strain FUR4, stronger effect = lower value 1.03 | locus YBR023C, strain chs3, stronger effect = lower value 1.01 | locus YBR171W, strain sec66, stronger effect = lower value 1.02 | locus YBR229C, strain ROT2, stronger effect = lower value 0.966 | locus YBR231C, strain swc5, stronger effect = lower value 0.965 | locus YBR279W, strain paf1, stronger effect = lower value 0.999 | locus YCL011C, strain gbp2, stronger effect = lower value 0.988 | locus YCL016C, strain dcc1, stronger effect = lower value 0.993 | locus YCL061C, strain MRC1, stronger effect = lower value 0.997 | locus YCL069W, strain vba3, stronger effect = lower value 1.01 | locus YCR088W, strain abp1, stronger effect = lower value 1.01 | locus YDL005C, strain med2, stronger effect = lower value 1.04 | locus YDL035C, strain GPR1, stronger effect = lower value 0.945 | locus YDL040C, strain nat1, stronger effect = lower value 1 | locus YDL074C, strain BRE1, stronger effect = lower value 0.962 | locus YDL101C, strain DUN1, stronger effect = lower value 0.967 | locus YDL134C, strain PPH21, stronger effect = lower value 0.972 | locus YDL185W, strain tfp1, stronger effect = lower value 0.955 | locus YDL192W, strain arf1, stronger effect = lower value 0.954 | locus YDR001C, strain nth1, stronger effect = lower value 1.01 | locus YDR069C, strain doa4, stronger effect = lower value 0.998 | locus YDR137W, strain rgp1, stronger effect = lower value 1.02 | locus YDR150W, strain NUM1, stronger effect = lower value 0.993 | locus YDR159W, strain sac3, stronger effect = lower value 0.941 | locus YDR162C, strain NBP2, stronger effect = lower value 0.968 | locus YDR195W, strain ref2 1.12 | locus YDR297W, strain sur2, stronger effect = lower value 1.01 | locus YDR334W, strain swr1, stronger effect = lower value 1.01 | locus YDR335W, strain msn5, stronger effect = lower value 0.99 | locus YDR388W, stronger effect = lower value 0.947 | locus YDR392W, strain spt3, stronger effect = lower value 0.953 | locus YDR502C, strain sam2, stronger effect = lower value 0.934 | locus YEL003W, strain gim4, stronger effect = lower value 0.999 | locus YEL037C, strain rad23, stronger effect = lower value 0.998 | locus YEL061C, strain CIN8 (second series), stronger effect = lower value 1.01 | locus YEL061C, strain CIN8, stronger effect = lower value 0.98 | locus YER015W, strain faa2, stronger effect = lower value 0.975 | locus YER016W, strain bim1, stronger effect = lower value 0.989 | locus YER110C, stronger effect = lower value 0.968 | locus YER111C, strain swi4, stronger effect = lower value 0.996 | locus YER155C, strain BEM2 (second series), stronger effect = lower value 0.988 | locus YER155C, strain BEM2, stronger effect = lower value 0.973 | locus YER167W, strain BCK2, stronger effect = lower value 0.965 | locus YFR010W, strain ubp6, stronger effect = lower value 0.978 | locus YGL078C, strain dbp3, stronger effect = lower value 0.96 | locus YGL086W, strain mad1, stronger effect = lower value 0.932 | locus YGL167C, strain pmr1, stronger effect = lower value 1.02 | locus YGL173C, strain kem1, stronger effect = lower value 0.967 | locus YGL227W, strain vid30, stronger effect = lower value 1 | locus YGL240W, strain doc1, stronger effect = lower value 0.967 | locus YGL248W, strain PDE1, stronger effect = lower value 0.985 | locus YGL253W, strain hxk2, stronger effect = lower value 1 | locus YGR078C, strain PAC10, stronger effect = lower value 0.969 | locus YGR135W, strain pre9, stronger effect = lower value 0.898 | locus YGR229C, strain SMI1, stronger effect = lower value 0.965 | locus YGR252W, strain gcn5, stronger effect = lower value 0.956 | locus YHR013C, strain ard1, stronger effect = lower value 1.1 | locus YHR027C, strain rpn1, stronger effect = lower value 0.998 | locus YHR030C, strain SLT2, stronger effect = lower value 0.983 | locus YHR079C, strain IRE1 (second series), stronger effect = lower value 0.942 | locus YHR094C, strain hxt1, stronger effect = lower value 0.966 | locus YHR129C, strain ARP1, stronger effect = lower value 0.966 | locus YHR142W, strain chs7, stronger effect = lower value 1.04 | locus YHR200W, strain rpn10, stronger effect = lower value 0.927 | locus YIL066C, strain RNR3, stronger effect = lower value 0.946 | locus YIL073C, strain SPO22, stronger effect = lower value 0.996 | locus YIL125W, strain kgd1, stronger effect = lower value 0.982 | locus YIR030C, strain dcg1, stronger effect = lower value 0.962 | locus YJL092W, strain hpr5, stronger effect = lower value 0.988 | locus YJL095W, strain BCK1 (second series), stronger effect = lower value 1.02 | locus YJL095W, strain BCK1, stronger effect = lower value 0.933 | locus YJL115W, strain asf1, stronger effect = lower value 1.03 | locus YJL129C, strain trk1, stronger effect = lower value 1.03 | locus YJL134W, strain LCB3, stronger effect = lower value 0.976 | locus YJL154C, strain vps35, stronger effect = lower value 1.02 | locus YJL164C, strain tpk1, stronger effect = lower value 1.01 | locus YJL166W, strain qcr8, stronger effect = lower value 0.99 | locus YJL168C, strain set2, stronger effect = lower value 0.961 | locus YJL187C, strain SWE1 (second series), stronger effect = lower value 0.952 | locus YJL187C, strain SWE1, stronger effect = lower value 1
